Source: the supplement of paper PMC10849652
Of roughly 8,800 targets only a part is listed; those with a hit were picked by preference. About 0.5% of all pairs of compound and target were hits.

Legend:
Assay in all cases: log2 fold change, soluble protein after heating vs DMSO (PISA); higher = thermal stabilisation; K562 lysate, 10 uM; active = over 0.2 and 3.5 SD of the protein, either way, in both replicates (recomputed)
[1] = compound: Cc1sc2c(c1C)C(c1ccc(Cl)cc1)=N[C@@H](CC(=O)OC(C)(C)C)c1nnc(C)n1-2
Outline: (§1)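 The values are log-two fold changes in thermal stability compared with solvent controls and come from duplicates. They were obtained by TMTpro 16plex LC-MS/MS, with channel sums equalised, on the supernatant after 21,000xg for 90 min. That supernatant came from crude K562 extract at 1 mg/mL protein treated with 10 μM compound for 30 min, heated for 3 min across 48°C-58°C, pooled and brought to 0.5% NP-40 at 4°C.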

[2] = compound: C1=CC=C(C=C1)[C@H](COC2=CC3=C(C=C2)NC(=O)N3)NC(=O)C4=CC=CN(C4=O)CC5=CC(=C(C=C5)F)F
Outline: as §1

[3] = compound: CC1=C(SC2=C1C(=N[C@H](C3=NN=C(N32)C)CC(=O)N)C4=CC=C(C=C4)Cl)C
Outline: as §1

[4] = compound: CC1=C2C(=CC=C1)N=C(N(C2=O)C3=CC=CC=C3C)CN4C=NC5=C(N=CN=C54)N
Outline: as §1

[5] = compound: c1ccc([C@@H]2C[C@H]2NC2CCNCC2)cc1
Outline: as §1

Chain of UniProt Q9NP59 (Q9NP59 whole entry, looked up): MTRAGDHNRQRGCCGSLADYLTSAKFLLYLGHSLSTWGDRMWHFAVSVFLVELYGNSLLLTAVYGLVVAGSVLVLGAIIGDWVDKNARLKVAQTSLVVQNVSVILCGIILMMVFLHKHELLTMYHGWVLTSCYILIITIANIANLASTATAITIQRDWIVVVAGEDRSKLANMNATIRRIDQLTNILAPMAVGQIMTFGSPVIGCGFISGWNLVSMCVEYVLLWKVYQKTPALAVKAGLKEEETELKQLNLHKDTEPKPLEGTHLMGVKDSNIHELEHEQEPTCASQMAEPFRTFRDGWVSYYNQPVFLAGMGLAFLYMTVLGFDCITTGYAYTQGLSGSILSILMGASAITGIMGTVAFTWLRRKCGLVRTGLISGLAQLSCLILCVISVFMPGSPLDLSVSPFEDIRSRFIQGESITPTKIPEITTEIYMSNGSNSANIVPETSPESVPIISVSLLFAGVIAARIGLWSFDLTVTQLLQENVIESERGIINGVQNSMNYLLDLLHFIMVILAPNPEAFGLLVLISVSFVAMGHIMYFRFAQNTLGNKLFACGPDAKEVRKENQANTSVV
Chain of UniProt O95149 (O95149 whole entry, looked up): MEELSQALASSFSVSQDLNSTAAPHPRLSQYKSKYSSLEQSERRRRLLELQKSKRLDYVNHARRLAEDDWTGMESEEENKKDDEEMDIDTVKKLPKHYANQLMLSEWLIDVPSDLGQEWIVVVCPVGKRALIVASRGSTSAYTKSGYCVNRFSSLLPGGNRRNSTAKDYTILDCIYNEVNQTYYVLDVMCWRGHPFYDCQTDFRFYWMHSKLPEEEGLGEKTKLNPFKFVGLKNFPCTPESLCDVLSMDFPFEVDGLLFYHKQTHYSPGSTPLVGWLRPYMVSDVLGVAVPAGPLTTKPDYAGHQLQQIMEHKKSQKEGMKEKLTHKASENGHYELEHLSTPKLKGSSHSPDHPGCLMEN
Chain of UniProt Q13487 (Q13487 whole entry, looked up): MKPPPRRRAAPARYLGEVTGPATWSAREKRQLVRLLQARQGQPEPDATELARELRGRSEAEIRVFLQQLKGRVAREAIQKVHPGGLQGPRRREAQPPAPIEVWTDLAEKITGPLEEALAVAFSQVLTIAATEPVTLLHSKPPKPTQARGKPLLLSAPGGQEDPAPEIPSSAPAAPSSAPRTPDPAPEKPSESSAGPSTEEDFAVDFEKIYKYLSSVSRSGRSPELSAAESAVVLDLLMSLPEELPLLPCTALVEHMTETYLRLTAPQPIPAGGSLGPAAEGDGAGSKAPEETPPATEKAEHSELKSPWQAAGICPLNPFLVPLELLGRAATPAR
Chain of UniProt O95793 (O95793 whole entry, looked up): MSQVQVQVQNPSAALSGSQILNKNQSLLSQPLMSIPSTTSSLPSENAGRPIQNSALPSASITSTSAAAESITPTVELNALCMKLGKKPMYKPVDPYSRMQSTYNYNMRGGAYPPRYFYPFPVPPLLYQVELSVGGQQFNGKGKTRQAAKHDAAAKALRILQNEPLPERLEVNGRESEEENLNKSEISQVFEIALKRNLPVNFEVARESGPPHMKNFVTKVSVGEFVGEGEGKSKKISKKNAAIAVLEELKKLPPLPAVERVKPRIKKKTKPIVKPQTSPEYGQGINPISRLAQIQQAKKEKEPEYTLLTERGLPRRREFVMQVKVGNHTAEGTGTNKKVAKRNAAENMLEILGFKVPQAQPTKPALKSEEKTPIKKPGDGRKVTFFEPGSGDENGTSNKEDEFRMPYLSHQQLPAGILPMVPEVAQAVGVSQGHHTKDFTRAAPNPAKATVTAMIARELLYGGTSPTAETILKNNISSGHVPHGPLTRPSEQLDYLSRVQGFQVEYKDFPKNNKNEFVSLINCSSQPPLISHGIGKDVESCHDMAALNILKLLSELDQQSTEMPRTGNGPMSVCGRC
Chain of UniProt Q6NXT4 (Q6NXT4 whole entry, looked up): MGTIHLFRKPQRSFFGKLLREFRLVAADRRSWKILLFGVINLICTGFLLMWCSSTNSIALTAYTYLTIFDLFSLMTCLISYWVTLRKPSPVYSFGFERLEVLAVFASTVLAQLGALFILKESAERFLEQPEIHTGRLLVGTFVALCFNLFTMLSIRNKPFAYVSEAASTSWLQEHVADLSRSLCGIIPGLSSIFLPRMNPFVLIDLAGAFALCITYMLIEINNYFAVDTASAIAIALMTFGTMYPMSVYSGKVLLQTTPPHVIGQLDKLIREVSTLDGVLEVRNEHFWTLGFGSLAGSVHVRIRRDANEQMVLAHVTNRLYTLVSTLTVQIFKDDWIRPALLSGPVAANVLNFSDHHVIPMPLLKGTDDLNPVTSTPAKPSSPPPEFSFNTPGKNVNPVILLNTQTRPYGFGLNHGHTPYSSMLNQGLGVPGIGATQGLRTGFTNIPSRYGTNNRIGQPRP
Chain of UniProt O00161 (O00161 whole entry, looked up): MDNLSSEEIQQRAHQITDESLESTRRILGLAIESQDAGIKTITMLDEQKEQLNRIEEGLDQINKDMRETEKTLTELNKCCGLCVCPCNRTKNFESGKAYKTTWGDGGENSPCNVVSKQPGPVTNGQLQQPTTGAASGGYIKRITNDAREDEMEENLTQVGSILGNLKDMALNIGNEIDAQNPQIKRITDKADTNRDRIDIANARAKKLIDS
Chain of UniProt Q15464 (Q15464 whole entry, looked up): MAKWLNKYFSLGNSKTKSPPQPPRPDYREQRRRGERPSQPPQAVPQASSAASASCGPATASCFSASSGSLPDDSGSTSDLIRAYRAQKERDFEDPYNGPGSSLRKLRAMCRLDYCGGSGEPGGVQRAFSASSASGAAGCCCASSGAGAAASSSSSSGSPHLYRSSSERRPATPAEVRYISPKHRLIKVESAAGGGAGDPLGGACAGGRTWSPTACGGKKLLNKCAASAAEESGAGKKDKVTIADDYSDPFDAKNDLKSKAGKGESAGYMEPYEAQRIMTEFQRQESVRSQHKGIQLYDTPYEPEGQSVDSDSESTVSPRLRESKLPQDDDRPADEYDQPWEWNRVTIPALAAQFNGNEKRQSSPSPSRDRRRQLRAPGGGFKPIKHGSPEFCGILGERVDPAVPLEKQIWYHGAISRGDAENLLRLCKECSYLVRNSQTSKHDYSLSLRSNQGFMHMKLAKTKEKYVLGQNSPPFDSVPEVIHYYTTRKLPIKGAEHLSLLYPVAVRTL
Chain of UniProt Q9UHW9 (Q9UHW9 whole entry, looked up): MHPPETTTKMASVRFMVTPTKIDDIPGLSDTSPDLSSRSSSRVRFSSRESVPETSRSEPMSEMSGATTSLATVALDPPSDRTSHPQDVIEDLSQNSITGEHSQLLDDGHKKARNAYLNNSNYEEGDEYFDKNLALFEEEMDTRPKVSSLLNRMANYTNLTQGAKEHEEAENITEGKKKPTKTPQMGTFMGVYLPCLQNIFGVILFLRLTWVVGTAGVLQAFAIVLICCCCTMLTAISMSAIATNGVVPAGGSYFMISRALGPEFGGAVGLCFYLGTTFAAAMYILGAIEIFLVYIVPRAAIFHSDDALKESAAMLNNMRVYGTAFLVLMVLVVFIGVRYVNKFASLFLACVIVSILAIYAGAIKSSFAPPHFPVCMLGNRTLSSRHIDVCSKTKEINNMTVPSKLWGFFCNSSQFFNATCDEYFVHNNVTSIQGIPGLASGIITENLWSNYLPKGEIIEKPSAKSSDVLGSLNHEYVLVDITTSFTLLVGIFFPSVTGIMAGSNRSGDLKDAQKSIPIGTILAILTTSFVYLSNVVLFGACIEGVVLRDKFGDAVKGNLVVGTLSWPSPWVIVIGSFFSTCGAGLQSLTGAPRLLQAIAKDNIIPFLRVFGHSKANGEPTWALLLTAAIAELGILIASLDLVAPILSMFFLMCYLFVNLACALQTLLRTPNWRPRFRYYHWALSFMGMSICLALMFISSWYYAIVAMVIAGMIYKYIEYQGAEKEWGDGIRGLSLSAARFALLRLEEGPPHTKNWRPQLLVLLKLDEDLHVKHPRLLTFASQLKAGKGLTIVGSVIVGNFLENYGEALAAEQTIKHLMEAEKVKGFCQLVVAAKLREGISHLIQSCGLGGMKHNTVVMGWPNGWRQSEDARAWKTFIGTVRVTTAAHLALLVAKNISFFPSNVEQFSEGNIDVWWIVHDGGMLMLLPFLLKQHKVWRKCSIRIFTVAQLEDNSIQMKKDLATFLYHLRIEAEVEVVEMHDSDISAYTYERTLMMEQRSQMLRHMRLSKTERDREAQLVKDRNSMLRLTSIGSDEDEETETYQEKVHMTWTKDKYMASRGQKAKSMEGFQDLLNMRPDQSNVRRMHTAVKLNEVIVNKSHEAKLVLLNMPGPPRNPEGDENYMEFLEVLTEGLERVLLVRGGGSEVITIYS
Chain of UniProt O94768 (O94768 whole entry, looked up): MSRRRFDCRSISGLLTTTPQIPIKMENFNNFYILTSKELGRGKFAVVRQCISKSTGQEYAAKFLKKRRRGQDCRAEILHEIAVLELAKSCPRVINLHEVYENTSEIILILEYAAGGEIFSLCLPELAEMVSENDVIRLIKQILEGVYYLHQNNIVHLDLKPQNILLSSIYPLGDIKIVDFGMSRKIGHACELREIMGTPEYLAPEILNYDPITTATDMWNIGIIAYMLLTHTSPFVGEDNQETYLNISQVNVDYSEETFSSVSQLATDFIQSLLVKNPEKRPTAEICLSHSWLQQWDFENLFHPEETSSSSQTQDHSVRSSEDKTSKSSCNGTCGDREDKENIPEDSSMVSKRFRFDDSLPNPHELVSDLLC

Target | log2 fold change [1] | log2 fold change [2] | log2 fold change [3] | log2 fold change [4] | log2 fold change [5]
SLC12A6 isoform 2 (UniProt Q9UHW9) | -0.179 (inactive) |  |  |  | 
SNUPN (UniProt O95149) |  | -0.013 (inactive) | -0.018 (inactive) | 0.047 (inactive) | -0.02 (inactive)
STAU1 isoform 3 (UniProt O95793) |  | 0.19 (inactive) | 0.043 (inactive) |  | 0.081 (inactive)
SNAP23 isoform 2 (UniProt O00161) |  |  |  | 0.045 (inactive) | -0.038 (inactive)
SHB (UniProt Q15464) | 0.033 (inactive) |  |  |  | 0.086 (inactive)
SLC40A1 (UniProt Q9NP59) | -0.107 (inactive) |  |  | 0.013 (inactive) | -0.205 (inactive)
SLC30A6 isoform 2 (UniProt Q6NXT4) |  | 0.033 (inactive) | -0.046 (inactive) | 0.116 (inactive) | -0.059 (inactive)
SNAPC2 (UniProt Q13487) | 0.101 (inactive) | 0.107 (inactive) | 0.302 (inactive) |  | 0.004 (inactive)
STK17B (UniProt O94768) | -0.029 (inactive) |  |  |  | 
